Consider 9 compounds from PubChem BioAssay (NCATS).

One may read the viability as a read-out of living cells in per cent, often relative to untreated cells.

The nature of test [1]: Quantitative High-Throughput drug screen in 47 multiple myeloma cell lines against the NCATS MIPE library collection: LP1_DSMZ cell viability assay (AID 1918982). Note: nearly all actives have a fitted effect of over 35% in size. Note: potency is the fitted concentration of half-maximal effect. The method, boiled down:
(§1)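 Myeloma cells (500/well) treated with MIPE 4.0 compounds for 48 h at 37 °C, 5% CO2. Viability read as ATP via CellTiter-Glo luminescence after 5 min at RT; DMSO-only wells = 100%, media-only = 0% viability.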

The nature of test [2]: Quantitative High-Throughput drug screen in 47 multiple myeloma cell lines against the NCATS MIPE library collection: KMS34_JCRB cell viability assay (AID 1918985). Note: nearly all actives have a fitted effect of over 40% in size. Note: potency is the fitted concentration of half-maximal effect. The essentials: as §1
Test [3] in a line: Quantitative High-Throughput drug screen in 47 multiple myeloma cell lines against the NCATS MIPE library collection: OCIMY7_PLB cell viability assay (AID 1918987). Note: nearly all actives have a fitted effect of over 65% in size. Note: potency is the fitted concentration of half-maximal effect. The method, boiled down:
as §1

Test [4] is described as follows: Quantitative High-Throughput drug screen in 47 multiple myeloma cell lines against the NCATS MIPE library collection: OCIMY5_PLB cell viability assay (AID 1918988). Note: nearly all actives have a fitted effect of over 65% in size. Note: potency is the fitted concentration of half-maximal effect. The method, boiled down: as §1
Test [5] in a line: Quantitative High-Throughput drug screen in 47 multiple myeloma cell lines against the NCATS MIPE library collection: OPM1_PLB cell viability assay (AID 1918989). Note: potency is the fitted concentration of half-maximal effect; nearly all actives have a fitted effect of over 40% in size. The method, boiled down: as §1
A short description of test [6]: Quantitative High-Throughput drug screen in 47 multiple myeloma cell lines against the NCATS MIPE library collection: SKMM1_PLB cell viability assay (AID 1919863). Note: nearly all actives have a fitted effect of over 35% in size. Note: potency is the fitted concentration of half-maximal effect. Particulars: SKMM1 myeloma viability, CellTiter-Glo ATP, 48 h; viability: hits give low values. The method, boiled down:
as §1
For orientation: ATP-based viability assays read luminescence as a measure of living cells.

The nature of test [7]: Quantitative High-Throughput drug screen in 47 multiple myeloma cell lines against the NCATS MIPE library collection: U266_ATCC cell viability assay (AID 1919864). Note: potency is the fitted concentration of half-maximal effect; nearly all actives have a fitted effect of over 35% in size. The method, boiled down:
as §1

Test [8] can be described thus: Quantitative High-Throughput drug screen in 47 multiple myeloma cell lines against the NCATS MIPE library collection: XG6_PLB cell viability assay (AID 1919865). Note: nearly all actives have a fitted effect of over 40% in size. Note: potency is the fitted concentration of half-maximal effect. The method, boiled down: as §1
Test [9] can be described thus: Quantitative High-Throughput drug screen in 47 multiple myeloma cell lines against the NCATS MIPE library collection: XG1_PLB cell viability assay (AID 1919866). Note: nearly all actives have a fitted effect of over 35% in size. Note: potency is the fitted concentration of half-maximal effect. The essentials: as §1
Test [10] in a line: Quantitative High-Throughput drug screen in 47 multiple myeloma cell lines against the NCATS MIPE library collection: VP6_DJ cell viability assay (AID 1919867). Note: nearly all actives have a fitted effect of over 40% in size. Note: potency is the fitted concentration of half-maximal effect. The method, boiled down:
as §1

A short description of test [11]: Quantitative High-Throughput drug screen in 47 multiple myeloma cell lines against the NCATS MIPE library collection: UTMC2_PLB cell viability assay (AID 1919868). Note: potency is the fitted concentration of half-maximal effect; nearly all actives have a fitted effect of over 55% in size. Particulars: CellTiter-Glo ATP luminescence, 48 h; viability (% of DMSO control): at 45.8 µM (top of the series). The essentials:
as §1

The nature of test [12]: Quantitative High-Throughput drug screen in 47 multiple myeloma cell lines against the NCATS MIPE library collection: PE2_PLB cell viability assay (AID 1919869). Note: nearly all actives have a fitted effect of over 35% in size. Note: potency is the fitted concentration of half-maximal effect. The essentials:
as §1

Test [13] is described as follows: Quantitative High-Throughput drug screen in 47 multiple myeloma cell lines against the NCATS MIPE library collection: PCM6_Riken cell viability assay (AID 1919870). Note: nearly all actives have a fitted effect of over 30% in size. Note: potency is the fitted concentration of half-maximal effect. The essentials:
as §1

Test [14] can be described thus: Quantitative High-Throughput drug screen in 47 multiple myeloma cell lines against the NCATS MIPE library collection: OPM2_DSMZ cell viability assay (AID 1919872). Note: nearly all actives have a fitted effect of over 30% in size. Note: potency is the fitted concentration of half-maximal effect. The essentials:
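Relative luminescence from CellTiter-Glo served as the viability signal, referenced to DMSO-treated (100%) and cell-free medium (0%) controls. Treatment lasted 48 hours at 37C with 500 cells per well.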

A short description of test [15]: Quantitative High-Throughput drug screen in 47 multiple myeloma cell lines against the NCATS MIPE library collection: KMS11_JCRBsus cell viability assay (AID 1919873). Note: nearly all actives have a fitted effect of over 50% in size. Note: potency is the fitted concentration of half-maximal effect. The essentials:
as §1

A short description of test [16]: Quantitative High-Throughput drug screen in 47 multiple myeloma cell lines against the NCATS MIPE library collection: KMS28BM_JCRB cell viability assay (AID 1919874). Note: nearly all actives have a fitted effect of over 35% in size. Note: potency is the fitted concentration of half-maximal effect. The essentials: as §1
The nature of test [17]: Quantitative High-Throughput drug screen in 47 multiple myeloma cell lines against the NCATS MIPE library collection: KMS28PE_JCRB cell viability assay (AID 1918983). Note: nearly all actives have a fitted effect of over 35% in size. Note: potency is the fitted concentration of half-maximal effect. The essentials:
as §1

The nature of test [18]: Quantitative High-Throughput drug screen in 47 multiple myeloma cell lines against the NCATS MIPE library collection: RPMI8226_ATCC cell viability assay (AID 1919871). Note: nearly all actives have a fitted effect of over 30% in size. Note: potency is the fitted concentration of half-maximal effect. The essentials: as §1
The target in test [19] is Cytochrome P450 3A4 (Homo sapiens) (UniProt P08684). The test can be described thus: qHTS for inhibitors of CYP3A4 against the NCATS DSHEA and TCM libraries (AID 1919971).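 Note: % is set by controls: 0 for no effect and ±100 for the full control effect; inhibition lowers luminescence from luciferin made by CYP3A4.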 The essentials: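 Luminescent P450-Glo readout. Enzyme plus pro-luciferin substrate in manufacturer buffer (typically 100 mM KPO4); 15 min RT preincubation; 1x NADPH regenerating system, 30-45 min RT in the dark; detection reagent 30 min.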
Background: Quantitative high-throughput screening tests each substance at several concentrations.

Test [20] in a line: Quantitative High-Throughput drug screen in 47 multiple myeloma cell lines against the NCATS MIPE library collection: L363_DSMZ cell viability assay (AID 1918984). Note: nearly all actives have a fitted effect of over 40% in size. Note: potency is the fitted concentration of half-maximal effect. The essentials: as §1

Each structure is given as a SMILES string. Records with an inconclusive call do not appear. Unmarked numbers belong to inactive results. Active and inactive are the calls of the source. Calls come from the whole dose curve; as a rule, active = well fitted curve in the direction sought with a large enough effect; inconclusive = small, poorly fitted or top-dose-only effect, or another doubt; inactive = no such curve, though single readings can be large; an effect the other way counts as inactive or inconclusive.

Cytochrome P450 3A4 (Homo sapiens), sequence (P08684 whole entry, looked up): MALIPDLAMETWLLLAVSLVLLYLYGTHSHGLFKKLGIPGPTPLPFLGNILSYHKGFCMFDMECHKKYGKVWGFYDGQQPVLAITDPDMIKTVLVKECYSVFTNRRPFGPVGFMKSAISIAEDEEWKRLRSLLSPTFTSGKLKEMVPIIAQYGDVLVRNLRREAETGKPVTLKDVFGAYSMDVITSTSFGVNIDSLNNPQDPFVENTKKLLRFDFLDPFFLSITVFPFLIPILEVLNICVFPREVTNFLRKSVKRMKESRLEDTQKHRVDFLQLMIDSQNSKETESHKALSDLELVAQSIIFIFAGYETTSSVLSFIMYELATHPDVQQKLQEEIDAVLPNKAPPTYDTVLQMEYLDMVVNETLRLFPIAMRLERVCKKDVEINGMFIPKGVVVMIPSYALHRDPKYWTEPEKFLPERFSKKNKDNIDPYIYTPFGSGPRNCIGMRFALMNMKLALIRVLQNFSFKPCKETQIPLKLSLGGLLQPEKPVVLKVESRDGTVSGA

On to `CN1CCN(CCCN2c3ccccc3Sc3ccc(C(F)(F)F)cc32)CC1`, for which the Potency entry in test [1], in test [2], in test [4], in test [14], in test [15] and in [16] was “inactive” throughout. Besides, the Potency is 5.9 µM (active) in test [3]; 26.4 µM (active) in test [5]; 1.66 µM (active) in test [7]; 1.05 µM (active) in test [8]; 1.18 µM (active) in [9]; 2.09 µM (active) in [10]. In addition, the Potency is 10.5 µM (active) in [11], 9.35 µM (active) in test [12] and 1.48 µM (active) in [13]. In addition, the viability in [6] was 123%.

Turning to `CCCS(=O)(=O)Nc1ccc(F)c(C(=O)c2c[nH]c3ncc(Cl)cc23)c1F`, the Potency entry in test [1], in test [2] and in test [14] was “inactive” in each case. The Potency is 1.32 µM (active) in test [3]; 14.8 µM (active) in test [4]; 18.7 µM (active) in [5]; 18.7 µM (active) in test [9]; 14.8 µM (active) in [10]; 11.8 µM (active) in test [13]. The Potency in test [15] was 26.4 µM (active). The viability in test [6] is 122%.

Take `NC(=O)c1cnccn1`: the Potency result in test [1], in [17], in test [12], in test [13], in [18] and in test [14] was “inactive” throughout. The Potency result in [15] and in test [16] was “inactive” throughout. Further, the viability in test [6] is 112%. For the same compound, in test [19], the call was inactive.

In the case of `O=c1[nH]cnc2[nH]ncc12`, the Potency result in [1], in test [2], in [3], in [18] and in [15] was “inactive” each time. For the same compound, in test [12], the Potency was 18.7 µM (active).

Consider `COc1cc2nccc(Oc3ccc(NC(=O)NC4CC4)c(Cl)c3)c2cc1C(N)=O`, for which the Potency is 20.9 µM (active) in [1]; 18.7 µM (active) in test [2]; 3.32 µM (active) in [4]; 16.6 µM (active) in test [5]; 13.2 µM (active) in [6]; 18.7 µM (active) in test [9]. Further, the Potency in test [11] was 2.64 µM (active); in test [12], 18.7 µM (active); in test [18], 20.9 µM (active); in [14] it was 13.2 µM (active); in [15], 20.9 µM (active); in test [16], 16.6 µM (active). Further, in test [20], the Potency result is “inactive”.

As to `O=C(O)CCc1ccc(NCc2cccc(Oc3ccccc3)c2)cc1`, the Potency result in test [1], in test [20], in test [2], in test [4], in test [9] and in [10] was “inactive” each time. The Potency result in [12], in test [18], in test [14] and in [15] was “inactive” each time. The viability in [6] is 111%.

With `CCOc1cc(C=C2C(=O)N(c3ccccc3)N=C2C)cc(Cl)c1OCC(=O)OC`, the Potency entry in test [1], in test [18], in [14], in [15] and in [16] was “inactive” throughout. The Potency in test [17] is 6.62 µM (active); in test [3], 3.72 µM (active); in test [5], 23.5 µM (active); in test [13], 16.6 µM (active). The viability in test [6] was 106%.

In the case of `CCCS(=O)(=O)Nc1ccc(F)c(C(=O)c2c[nH]c3ncc(-c4ccc(Cl)cc4)cc23)c1F`, the Potency was 16.6 µM (active) in test [1]; 5.9 µM (active) in [3]; 13.2 µM (active) in test [4]; 5.26 µM (active) in [7]; 2.96 µM (active) in test [8]; 7.43 µM (active) in test [9]. Further, the Potency in test [10] is 18.7 µM (active); in [11] it was 14.8 µM (active); in [12], 11.8 µM (active); in test [15], 8.33 µM (active). Further, the Potency entry in test [20] is “inactive”.

On to `Cc1cnc(Nc2ccc(OCCN3CCCC3)cc2)nc1Nc1cccc(S(=O)(=O)NC(C)(C)C)c1`, for which the Potency result in test [1], in [8] and in test [14] was “inactive” throughout. Moreover, the Potency in [20] is 0.296 µM (active); in test [9] it was 0.469 µM (active); in test [10] it was 0.332 µM (active); in test [16], 0.935 µM (active).
